In the library only some 11% were active in any assay of this set; here they are far more common.
3T3 cytotox – Cytotoxic Profiling in NIH 3T3 Cell Line of Diverse Libraries Using Quantitative High-Throughput Screening; NIH 3T3 viability, CellTiter-Glo ATP luminescence, 48-72 h; Potency, µM (series often up to 96.7 µM), hits mostly inhibitors; 94,000 compounds, 4.3% hits; note: nearly all actives have a fitted effect of over 55% in size
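Mouse fibroblast NIH 3T3 cells, 400 per well, received compound via pintool and were incubated for 48 or 72 hr prior to CellTiter-Glo ATP luminescence measurement.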
HEK cytotox – Cytotoxic Profiling in HEK 293 Cell Line of Diverse Libraries Using Quantitative High-Throughput Screening; Potency, µM (series often up to 115 µM), most hits filed as inhibitors; HEK 293 viability, ATP luminescence (CellTiter-Glo), 48-72 h; 94,000 compounds, 6.6% hits; note: nearly all actives have a fitted effect of over 60% in size
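Cytotoxicity was scored by loss of ATP-coupled luminescence (CellTiter-Glo) in HEK 293 cells. Compound treatment ran 48 or 72 hr at 37 degree Celsius, 5% CO2, 95% humidity.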
Luciferase inh – Firefly luciferase inhibition profiling of diverse chemical library using quantitative high-throughput screening; purified P. pyralis luciferase, luminescence, biochemical; Potency, µM (series often up to 115 µM), usual class: inhibitors; 76,000 compounds, 2.5% hits; AID 1347043, 2019; note: nearly all actives have a fitted effect of over 65% in size
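Luminescence read by CCD imaging after purified firefly luciferase (10nM final) was added to substrate buffer holding 10uM D-luciferin and 10uM ATP, pH 7.5, pre-dosed with compound.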
hNpr1 antagonist – Natriuretic polypeptide receptor (hNpr1) antagonism - Primary qHTS; HEK293 hNpr1 GloSensor cGMP, ANP-stimulated luminescence; Potency, µM (doses to about 46.3 µM), hits mostly inhibitors; 76,000 compounds, 1.6% hits; AID 1347048, 2019; calls by dose curve; note: nearly all actives have a fitted effect of over 60% in size
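HEK293 cells stably expressing human Npr1 and cGMP GloSensor pGS-40F, loaded 2 h with 2% GloSensor reagent, given compound 30 min at room temperature. Luminescence read before and 20 min after 0.1 nM hNppA.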
Npr1 antag conf – Natriuretic polypeptide receptor (hNpr1) antagonism - Confirmation; shares compounds with hNpr1 antagonist; Potency, µM (highest dose often 57.6 µM), hits mostly inhibitors; 1,400 compounds, 76% hits; AID 1347044, 2019; HEK293 hNpr1 cGMP GloSensor luminescence, ANP-stimulated; calls by dose curve; note: nearly all actives have a fitted effect of over 70% in size
NPR2 antag – Natriuretic polypeptide receptor (hNpr2) antagonism - Subtype selectivity assay | shares compounds with hNpr1 antagonist | HEK293 hNpr2 GloSensor cGMP luminescence, CNP-stimulated | Potency, µM (titrated, usually from 57.6 µM), actives largely listed as inhibitors | 1,400 compounds, 67% hits; calls by dose curve; note: nearly all actives have a fitted effect of over 70% in size
FLuc inh counter – Natriuretic polypeptide receptor (hNpr1) antagonism - Confirmation firefly luciferase (FLuc) inhibition counterscreen; shares compounds with hNpr1 antagonist; purified FLuc enzyme, luminescence, Km substrate; Potency, µM (top dose mostly 57.6 µM), most hits filed as inhibitors; 1,400 compounds, 0.7% hits; AID 1347047, 2019
GloSensor ctrl – Natriuretic polypeptide receptor (hNpr1) antagonism - Counterscreen GloSensor control cell line; HEK293 GloSensor cGMP, SNP-stimulated, luminescence; 1,400 compounds, 69% hits; Potency, µM (series often up to 57.6 µM), most hits filed as inhibitors; shares compounds with hNpr1 antagonist; calls by dose curve; note: nearly all actives have a fitted effect of over 70% in size
Numbers stand for hits. Unless noted, calls come from the whole dose curve; as a rule, active = well fitted curve in the direction sought with a large enough effect; inconclusive = small, poorly fitted or top-dose-only effect, or another doubt; inactive = no such curve, though single readings can be large; an effect the other way counts as inactive or inconclusive.

How did COc1ccccc1Nc1cnc2ccc(-c3ccccc3OC)nn12 do in these assays?
3T3 cytotox: inconclusive; HEK cytotox: inconclusive; Luciferase inh: inactive; hNpr1 antagonist: inactive

What do the screens show for `COc1ccccc1NC(=O)Cn1c(N2CCc3ccccc3C2)nc(C)cc1=O`?
3T3 cytotox: inconclusive; HEK cytotox: inconclusive; Luciferase inh: inactive; hNpr1 antagonist: inactive; Npr1 antag conf: inactive; NPR2 antag: inactive; FLuc inh counter: inactive; GloSensor ctrl: inactive

What do the screens show for `O=C(Nc1cccc(-c2nnc3n2CCCC3)c1)c1cc(F)ccc1F`?
3T3 cytotox: inactive; HEK cytotox: inactive; Luciferase inh: inactive; hNpr1 antagonist: inactive

Results for Nc1nc(C2CC(O)C2)cc(N2CCC(Cc3ccc(F)cc3)CC2)n1 (stereo unspecified) ?
3T3 cytotox: 16µM; HEK cytotox: inconclusive; Luciferase inh: inactive; hNpr1 antagonist: 11µM; Npr1 antag conf: 19µM; NPR2 antag: 19µM; FLuc inh counter: inactive; GloSensor ctrl: 12µM

What do the screens show for `O=C(Nc1ccc(F)cc1)c1ccc2cc[nH]c2n1`?
3T3 cytotox: inconclusive; HEK cytotox: inconclusive; Npr1 antag conf: 25µM; NPR2 antag: 31µM; FLuc inh counter: 0.89µM; GloSensor ctrl: 25µM

Results for CSc1nccc(N2CCC3(CC2)CC(=O)N(CC(C)C)C3)n1 ?
3T3 cytotox: inconclusive; HEK cytotox: inconclusive; Luciferase inh: inactive; hNpr1 antagonist: 7.1µM; Npr1 antag conf: 6.9µM; NPR2 antag: 11µM; FLuc inh counter: inactive; GloSensor ctrl: 5.4µM

How did OC1CC(c2cc(NCCOCc3ccc(Cl)cc3)ncn2)C1 (stereo unspecified) do in these assays?
3T3 cytotox: inconclusive; HEK cytotox: inconclusive; Luciferase inh: inactive; hNpr1 antagonist: 11µM; Npr1 antag conf: 22µM; NPR2 antag: inconclusive; FLuc inh counter: inactive; GloSensor ctrl: 22µM

How did O=c1[nH]c2cc(-c3nc(-c4cccnn4)no3)ccc2n1C1CCC(O)CC1 (stereo unspecified) do in these assays?
3T3 cytotox: inactive; HEK cytotox: inconclusive; Luciferase inh: inactive; hNpr1 antagonist: inactive

How did C[S+](=O)([O-])NCc1nnc2n1C(C(=O)NCCc1ccc(Cl)cc1)CC2 (stereo unspecified) do in these assays?
3T3 cytotox: inactive; HEK cytotox: inactive

Results for O=C(C[C@@H]1CCNC[C@@H]1Cc1cc(-c2ccc(F)cc2)on1)NCc1ccc2c(c1)OCO2 ?
3T3 cytotox: inconclusive; HEK cytotox: inconclusive; Luciferase inh: inactive; hNpr1 antagonist: inactive

How did Cn1c(CN2CCOC[C@H]2c2ncc(-c3ccc(Cl)cc3)[nH]2)nc2ccccc21 do in these assays?
3T3 cytotox: inconclusive; HEK cytotox: 79µM; Luciferase inh: inactive; hNpr1 antagonist: 20µM; Npr1 antag conf: 31µM; NPR2 antag: 28µM; FLuc inh counter: inactive; GloSensor ctrl: inconclusive

What do the screens show for `Cc1ncnc(N2CCC3(CC2)CC(=O)N(CCCc2ccccc2)C3)c1C`?
3T3 cytotox: inconclusive; HEK cytotox: inconclusive; Luciferase inh: inactive; hNpr1 antagonist: 4.5µM; Npr1 antag conf: 5.4µM; NPR2 antag: 6.9µM; FLuc inh counter: inactive; GloSensor ctrl: 5.4µM

Results for COc1ccc(-c2cc(C[C@H]3CNCC[C@H]3CC(=O)NCc3ccc(F)cc3)no2)cc1 ?
3T3 cytotox: inconclusive; HEK cytotox: inconclusive; Luciferase inh: inactive; hNpr1 antagonist: inactive

What do the screens show for `COc1ccc2ccc(OCc3nc(C(=O)N(C)Cc4cc(C)no4)co3)cc2c1`?
3T3 cytotox: inconclusive; HEK cytotox: inconclusive; Luciferase inh: inactive; hNpr1 antagonist: inconclusive; Npr1 antag conf: 31µM; NPR2 antag: inconclusive; FLuc inh counter: inactive; GloSensor ctrl: inconclusive

What do the screens show for `Cc1nc(-c2c3n(c(=O)n(CC(=O)Nc4ccc(Cl)cc4)c2=O)CCCC3)no1`?
3T3 cytotox: inconclusive; HEK cytotox: inactive; Luciferase inh: inactive; hNpr1 antagonist: inactive

Results for COc1ccccc1NC(=O)Cn1cccc1-c1nc(-c2ccc(F)cc2)no1 ?
3T3 cytotox: inactive; HEK cytotox: inactive; Luciferase inh: inactive; hNpr1 antagonist: inactive

What do the screens show for `Cc1nc(-c2ccc(OC3CCN(C(=O)c4cc(C)n(C)n4)C3)cc2)no1` (stereo unspecified)?
3T3 cytotox: inconclusive; HEK cytotox: inconclusive; Luciferase inh: inactive; hNpr1 antagonist: inconclusive; Npr1 antag conf: inconclusive; NPR2 antag: inconclusive; FLuc inh counter: inactive; GloSensor ctrl: inconclusive

What do the screens show for `C[S+](=O)([O-])N1CC2(Cc3ccccc31)CN(C(=O)Nc1ccc(Cl)cc1)C2`?
3T3 cytotox: inconclusive; HEK cytotox: inactive

How did CCc1cnc(N2CCC(COc3ccc4c(cnn4CC[S+](C)(=O)[O-])c3)CC2)nc1 do in these assays?
3T3 cytotox: inactive; HEK cytotox: inconclusive; Luciferase inh: inactive; hNpr1 antagonist: 8.91µM; Npr1 antag conf: 8.62µM; NPR2 antag: 9.68µM; FLuc inh counter: inactive; GloSensor ctrl: 6.85µM

What do the screens show for `COc1cccc(S(=O)(=O)N2CCC3(CC2)CC(N(C)Cc2ccccc2)CCO3)c1` (stereo unspecified)?
3T3 cytotox: inconclusive; HEK cytotox: inconclusive; Luciferase inh: inactive; hNpr1 antagonist: inconclusive; Npr1 antag conf: inconclusive; NPR2 antag: inconclusive; FLuc inh counter: inactive; GloSensor ctrl: inconclusive

Results for Cc1ccc(C)c(-c2cc3c(=O)n(CCNC(=O)c4ccc(N(C)C)cc4)ccn3n2)c1 ?
3T3 cytotox: inconclusive; HEK cytotox: inconclusive; Luciferase inh: inactive; hNpr1 antagonist: inactive

What do the screens show for `CCCn1c(C)c(CC(=O)NC(C)Cn2cccn2)c2c1CC(C)(C)CC2=O` (stereo unspecified)?
3T3 cytotox: inactive; HEK cytotox: inactive; Luciferase inh: inactive; hNpr1 antagonist: inactive

How did O=C(NC1CCCCCCC1)c1nnn2c1COC(c1ccc(F)cc1)C2 (stereo unspecified) do in these assays?
3T3 cytotox: inconclusive; HEK cytotox: inconclusive; Luciferase inh: inactive; hNpr1 antagonist: inconclusive; Npr1 antag conf: inconclusive; NPR2 antag: inconclusive; FLuc inh counter: inactive; GloSensor ctrl: inconclusive

Results for COc1ccc2ccc(OCc3nc(C(=O)N4CCCC(C(N)=O)C4)co3)cc2c1 (stereo unspecified) ?
3T3 cytotox: inconclusive; HEK cytotox: inconclusive; Luciferase inh: inactive; hNpr1 antagonist: 11µM; Npr1 antag conf: 14µM; NPR2 antag: 19µM; FLuc inh counter: inactive; GloSensor ctrl: 11µM

Assay outcomes as filed in PubChem BioAssay.
